# Laboratory results taken from PubChem BioAssay (NCATS).
# Inconclusive results are not listed. Entries that show only a call come without a potency. Calls of active or inactive are those of the source. Unless noted, calls come from the whole dose curve.
# Key:
# CRL-7250 = normal cell line; assay: qHTS assay to identify novel small-molecules to repurpose for Merkel cell carcinoma treatment (AID 1296009; active = well fitted inhibition curve with a large enough effect; note: nearly all actives have a fitted effect of over 60% in size); conditions: MCC and control cell lines, CellTiter-Glo viability, 72 h; series mostly up to 92 µM
# Method in brief: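 qHTS format: cells treated with library compounds in DMSO across 8 (NPC) or 11 (MIPE) concentrations. Readout after 72 hr at 37 degree celsius was CellTiter-Glo luminescence.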
# [1] = qHTS for Inhibitors of the Functional Ribonucleoprotein Complex (vRNP) of Lassa (LASV) Arenavirus: LASV Primary Screen - GLuc reporter signal (AID 1347082; calls by dose curve; tested in HEK293 reporter line; note: nearly all actives have a fitted effect of over 60% in size)
# [2] = qHTS for Inhibitors of the Functional Ribonucleoprotein Complex (vRNP) of Lassa (LASV) Arenavirus: Viability assay - alamar blue signal for LASV Primary Screen (AID 1347083; calls by dose curve; tested in HEK293 reporter line; note: nearly all actives have a fitted effect of over 80% in size; note: potency is the fitted concentration of half-maximal effect)
# [3] = qHTS for Inhibitors of the Functional Ribonucleoprotein Complex (vRNP) of Lymphocytic Choriomeningitis Arenaviruses (LCMV): Viability assay - alamar blue signal for LCMV Primary Screen (AID 1347085; calls by dose curve; tested in HEK293 reporter line; note: nearly all actives have a fitted effect of over 80% in size)
# [4] = molecular target: Nucleoprotein (Lymphocytic choriomeningitis virus (strain Armstrong)) (UniProt P09992); assay: qHTS for Inhibitors of the Functional Ribonucleoprotein Complex (vRNP) of Lymphocytic Choriomeningitis Arenaviruses (LCMV): LCMV Primary Screen - GLuc reporter signal (AID 1347086); note: nearly all actives have a fitted effect of over 70% in size
# Nucleoprotein (Lymphocytic choriomeningitis virus (strain Armstrong)), sequence (P09992 whole entry, looked up): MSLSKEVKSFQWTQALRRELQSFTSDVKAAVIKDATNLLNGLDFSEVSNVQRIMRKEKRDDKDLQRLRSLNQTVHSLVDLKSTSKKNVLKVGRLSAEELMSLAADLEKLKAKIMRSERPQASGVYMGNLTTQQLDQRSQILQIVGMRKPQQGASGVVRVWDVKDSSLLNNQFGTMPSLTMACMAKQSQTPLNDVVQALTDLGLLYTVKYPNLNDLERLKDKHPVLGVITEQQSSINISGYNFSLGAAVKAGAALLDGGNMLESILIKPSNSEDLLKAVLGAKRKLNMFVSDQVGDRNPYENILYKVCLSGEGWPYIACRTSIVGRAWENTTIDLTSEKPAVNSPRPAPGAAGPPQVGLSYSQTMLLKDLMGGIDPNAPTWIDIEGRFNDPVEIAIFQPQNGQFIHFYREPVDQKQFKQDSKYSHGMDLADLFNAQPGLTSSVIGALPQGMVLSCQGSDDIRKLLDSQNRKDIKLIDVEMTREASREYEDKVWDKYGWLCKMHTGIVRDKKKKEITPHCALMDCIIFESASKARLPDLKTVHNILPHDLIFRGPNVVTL
# [5] = Confirmatory qHTS for VERO E6 Cytotoxicity Assay: Counterscreen for SARS-CoV-2 CPE Assay (AID 1508605); note: nearly all actives have a fitted effect of over 60% in size
# [6] = Confirmatory qHTS for activators (rescue) of SARS-CoV-2 Cytopathic Effect (CPE) (AID 1508606); note: nearly all actives have a fitted effect of over 70% in size
# [7] = Cytotoxicity counterscreen for inhibitors of SARS-CoV-2 cell entry (AID 1645845); note: nearly all actives have a fitted effect of over 50% in size
# Method in brief: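 Expi293F/hACE2 cells seeded overnight; cpd pin-transferred in DMSO, 1 h preincubation, + media, 48 h 37 C 5% CO2; ATPLite 1step luminescence; normalized to cells and no cells.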
# [8] = Primary qHTS to identify inhibitors of SARS-CoV-2 cell entry (AID 1645846); conditions: activity change, negative = inhibition: at 57.1 µM (top of the series) unless noted; note: nearly all actives have a fitted effect of over 45% in size
# Method in brief: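 HEK293 cells stably expressing human ACE2, pre-treated 1 h with compound, then infected with MLV particles pseudotyped with Wuhan-Hu-1 spike (C-terminal 19-aa truncation). Luciferase luminescence after 48 h at 37 °C, normalised to spike PP and bald PP.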
# [9] = Primary qHTS for inhibitors of SARS-S pseudo-typed particle cell entry (AID 1479145); note: nearly all actives have a fitted effect of over 45% in size
# [10] = Primary qHTS for Huh7 cytotoxicity: counterscreen for inhibitors of MERS-S pseudotyped particle cell entry (AID 1479147); conditions: outcome: dose series up to 57.1 µM unless noted
# [11] = Primary qHTS for inhibitors of MERS-S pseudo-typed particle cell entry (AID 1479149); note: nearly all actives have a fitted effect of over 60% in size
# [12] = Primary qHTS for Vero E6 cytotoxicity: counterscreen for inhibitors of SARS-S pseudo-typed particle cell entry (AID 1479150); conditions: outcome: dose series up to 57.1 µM unless noted
smiles,measurement,setting,value
C=C1C(=O)OC(CCCCCCCC)C1C(=O)O (centres undefined),Potency,CRL-7250,inactive
O=C1Nc2ccc(I)cc2C1=Cc1cc(Br)c(O)c(Br)c1,Potency,[1],inactive
same,Potency,[2],inactive
same,Potency,[3],inactive
same,Potency,[4],inactive
same,Potency,CRL-7250,inactive
CCNC(=O)Nc1ccc2ncc(Nc3ccc(C)cc3)nc2n1,Potency,[1],inactive
same,Potency,[2],2170 nM (active)
same,Potency,CRL-7250,inactive
O=C(NCc1ccccc1)[C@H](Cc1ccccc1)NC(=O)[C@@H]1O[C@@H]1C(=O)NCCc1ccc(O)cc1,Potency,[1],inactive
same,Potency,[2],inactive
same,Potency,[3],inactive
same,Potency,CRL-7250,inactive
CC1C(=O)OC2C(O)C34C5CC(C(C)(C)C)C36C(OC(=O)C6O)OC4(C(=O)O5)C12O (centres undefined),Potency,[1],inactive
same,Potency,[2],inactive
same,Potency,[3],inactive
same,Potency,[4],inactive
same,Potency,CRL-7250,inactive
C/C=C(\C)C(=O)OCC1OC(OC2OC(CO)C(O)C(O)C2O)C(O)C(O)C1O (centres undefined),Potency,CRL-7250,inactive
CC(C)C1(O)NC(=O)C(CC2(O)c3ccccc3N3C(=O)C(C)(C)NC32)n2c1nc1ccccc1c2=O (centres undefined),Potency,CRL-7250,inactive
COc1c(OC2OC(CO)C(O)C(O)C2O)ccc(O)c1C(=O)OCc1ccccc1O[C@@H]1O[C@H](CO)[C@@H](O)[C@H](O)[C@H]1O (some centres undefined),Potency,CRL-7250,inactive
O=C(CS(=O)Cc1ccco1)NCC=CCOc1cc(CN2CCCCC2)ccn1 (centres undefined),Potency,[1],inactive
same,Potency,[2],inactive
same,Potency,[3],inactive
same,Potency,[4],inactive
same,Potency,CRL-7250,inactive
CCOC(=O)COc1ccc2c(c1)C[C@@H](NC[C@H](O)c1cccc(Cl)c1)CC2,Potency,CRL-7250,inactive
CC1(C)S[C@H]2[C@H](NC(=O)[C@@H](N)c3ccc(O)cc3)C(=O)N2[C@@H]1C(=O)O,Potency,[1],inactive
same,Potency,[2],inactive
same,Potency,[3],inactive
same,Potency,[4],inactive
same,Potency,CRL-7250,inactive
CC(=O)NC(CCC(=O)O)C(=O)NCCc1ccc(O)cc1 (centres undefined),Potency,CRL-7250,inactive
O=C(O)C1=NC(C(=O)O)CC(C=CN2c3cc(O)c(OC4OC(CO)C(O)C(O)C4O)cc3CC2C(=O)O)=C1 (centres undefined),Potency,[1],inactive
same,Potency,[2],inactive
same,Potency,[3],inactive
same,Potency,[4],inactive
same,Potency,CRL-7250,inactive
COC(=O)N[C@H](C(=O)N1CCC[C@@H]1c1ncc(-c2ccc(-c3ccc(-c4cnc([C@@H]5CCCN5C(=O)[C@@H](NC(=O)OC)C(C)C)[nH]4)cc3)cc2)[nH]1)C(C)C,Potency,[1],inactive
same,Potency,[2],inactive
same,Potency,[3],inactive
same,Potency,CRL-7250,inactive
CCCCCCCCCCCCc1ccc(S(=O)(=O)Nc2nncs2)cc1,Potency,[1],inactive
same,Potency,[2],inactive
same,Potency,[3],inactive
same,Potency,[4],inactive
same,Potency,[5],inactive
same,Potency,[6],inactive
same,Potency,[7],inactive
same,"activity change, negative = inhibition",[8],-14.7%
same,Potency,CRL-7250,inactive
CC1(C)[C@H]2CC[C@]3(C)[C@@H](C(=O)C=C4[C@@H]5C[C@@](C)(C(=O)O)CC[C@]5(C)CC[C@]43C)[C@@]2(C)CC[C@@H]1O,Potency,[1],inactive
same,Potency,[2],inactive
same,Potency,[3],inactive
same,Potency,[4],inactive
same,Potency,CRL-7250,inactive
C[N+]1(C)[C@@H]2C[C@@H](OC(=O)C(O)(c3cccs3)c3cccs3)C[C@H]1[C@@H]1O[C@@H]12,Potency,[1],inactive
same,Potency,[2],inactive
same,Potency,[3],inactive
same,Potency,[4],inactive
same,Potency,CRL-7250,inactive
CCCCCCCCCCCCCCCCCCCCCCO,Potency,[1],inactive
same,Potency,[2],inactive
same,Potency,[3],inactive
same,Potency,[4],inactive
same,outcome,[9],inactive [at 0.573 µM]
same,outcome,[10],inactive [at 0.573 µM]
same,outcome,[11],inactive [at 0.573 µM]
same,"activity change, negative = cytotoxicity",[12],2.8% [at 0.573 µM] (inactive)
same,"activity change, negative = inhibition",[8],-17.8% [at 27.1 µM]
same,outcome,[8],inactive [at 0.702 µM]
same,Potency,CRL-7250,inactive
CCCCCCCCCC(=O)N[C@@H](Cc1c[nH]c2ccccc12)C(=O)N[C@H](CC(N)=O)C(=O)N[C@@H](CC(=O)O)C(=O)N[C@@H]1C(=O)NCC(=O)N[C@@H](CCCN)C(=O)N[C@@H](CC(=O)O)C(=O)N[C@H](C)C(=O)N[C@@H](CC(=O)O)C(=O)NCC(=O)N[C@H](CO)C(=O)N[C@@H]([C@@H](C)CC(=O)O)C(=O)N[C@@H](CC(=O)c2ccccc2N)C(=O)O[C@@H]1C,Potency,[1],inactive
same,Potency,[2],inactive
same,Potency,[3],inactive
same,Potency,[4],inactive
same,Potency,[9],inactive
same,outcome,[10],inactive [at 26.4 µM]
same,Potency,[11],inactive
same,outcome,[12],inactive
same,Potency,[7],inactive
same,Potency,[8],inactive
same,"activity change, negative = inhibition",[8],-32.9% [at 27.1 µM]
same,Potency,CRL-7250,inactive
O=C(C[C@@H]1CC=CCCC(=O)O[C@H](c2ccccc2)CNC1=O)NCc1ccc(Cl)cc1,Potency,[1],inactive
same,Potency,[2],inactive
same,Potency,[3],inactive
same,Potency,[4],inactive
same,Potency,CRL-7250,inactive
